FadD28 binding = M. tuberculosis FadD28 bisubstrate binding inhibition; 0.22% of 360,000 active; FadD28 bisubstrate probe binding, fluorescence polarization; inhibition, % at 12.5 µM; in the data active = inhibition above about 8.5%, passing the limit was not always enough
GDH-TPI counter-1 = inhibits GDH-TPI coupling enzymes, artifact for Mtb FBA screen | 1.2% of 360,000 active | inhibition, % at 4.8 µM | GDH-TPI coupled enzyme counterscreen, NADH absorbance | AID 588335; in the data active = inhibition above about 30%;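 also: 0% = DMSO wells and 100% = wells lacking the enzyme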
Mtb BioA inh = BioA (M. tuberculosis) enzyme inhibition; purified M. tuberculosis BioA enzyme, plate reader; inhibition, % at 9.99 µM; 0.096% of 360,000 active; AID 602481; in the data active = inhibition above about 40%
FBA Mtb inh = inhibitors of M. tuberculosis fructose-bisphosphate aldolase; purified M. tuberculosis FBA, fluorescence read-out; inhibition, % at 1 µM; 2.3% of 360,000 active; AID 588726;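 also: 0% = vehicle and 100% = reference inhibitor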
Target sequence (P9WQA3 whole entry, looked up): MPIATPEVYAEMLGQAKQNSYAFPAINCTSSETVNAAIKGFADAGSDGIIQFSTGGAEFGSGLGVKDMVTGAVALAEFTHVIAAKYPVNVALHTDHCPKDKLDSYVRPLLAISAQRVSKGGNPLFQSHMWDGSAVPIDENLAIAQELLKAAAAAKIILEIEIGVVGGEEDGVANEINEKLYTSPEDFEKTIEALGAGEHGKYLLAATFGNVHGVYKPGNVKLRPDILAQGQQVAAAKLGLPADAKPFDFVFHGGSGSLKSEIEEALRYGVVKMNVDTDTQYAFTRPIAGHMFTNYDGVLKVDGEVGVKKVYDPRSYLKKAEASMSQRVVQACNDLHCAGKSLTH
Rv3671c inh = inhibitors of M. tuberculosis serine protease Rv3671c; P9WHR9; inhibition, % at 5.96 µM; 0.048% of 320,000 active; in the data active = inhibition above about 38%;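 also: extracellular domain of Rv3671c used as enzyme; 0% = enzyme with DMSO and 100% = no enzyme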
Mtb FBA confirm = Mtb FBA inhibition, confirmed; AID 651616; shares compounds with FBA Mtb inh; 78% of 5,600 active; purified M. tuberculosis FBA, fluorescence read-out; inhibition, % at 1 µM;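 also: 0% = vehicle wells and 100% = reference inhibitor wells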
GDH-TPI counter-2 = GDH-TPI inhibition counter-screen for FBA inhibitors | shares compounds with FBA Mtb inh | GDH-TPI coupled enzyme counterscreen, fluorescence | inhibition, % at 1 µM | 81% of 5,600 active | AID 652141; in the data active = inhibition above about 10%
GDH-TPI DR = counter-screen for M. tuberculosis FBA inhibitors: GDH-TPI dose response. shares compounds with FBA Mtb inh. GDH-TPI coupled enzyme assay, fluorescence, artifact counterscreen. IC50, µM. 79% of 170 active. AID 652145; call rule not given here
* marks the source's active call; other numbers are inactive results; · = no result shown; + = active, no number. The list is not random: actives were taken first. Their share in the collection is about 3%. Rule as the data show it, unless noted: active = inhibition above about 27%; inactive = the rest.

SMILES	FadD28 binding	GDH-TPI counter-1	Mtb BioA inh	FBA Mtb inh	Rv3671c inh	Mtb FBA confirm	GDH-TPI counter-2	others
Cc1ccc(S(=O)(=O)Nc2nc3ccccc3nc2NCC2CCCO2)c(C)c1 (stereo unspecified)	-2	15	·	30*	-1	108*	92*
O=C1Nc2ccc(S(=O)(=O)N(CCO)CCO)c3cccc1c23	-5	8	1	32*	·	0	-5
COc1ccc(-c2ccc(-c3nc4ccc(C)cn4c3NC3CCCCC3)cc2OC)cc1	-4	19	-2	54*	2	+	185*
S=C(Nc1ccc(Cl)cc1)N1CCN(C2CCCCC2)CC1	-2	3	-3	1	5	·	·
Cc1cccc(CC2S/C(=N/N=C/c3ccco3)NC2=O)c1 (stereo unspecified)	0	20	-4	1	-1	·	·
CC(=O)Nc1ccc(-c2cc(C(=O)O)c3ccccc3n2)cc1	-1	13	0	56*	2	+	195*
COCC(=O)Nc1ccc2c(c1)C(=O)N(C)C[C@H](OC)[C@H](C)CN(C(=O)Cc1cccnc1)[C@@H](C)CO2	·	·	0	·	·	·	·
COCCNc1oc(/C=C/c2cccc(OC)c2)nc1S(=O)(=O)c1ccccc1	-1	32*	2	47*	·	123*	89*
C=CCNC(=O)c1cc(-c2ccncc2)nc2c(C)cc(C)cc12	0	9	-1	60*	-1	152*	130*
Cc1ccn2cc(-c3cnoc3C)nc2c1	-4	-8	8	31*	2	15	0
c1ccc(-n2cc(CN3CCC(N4CCOCC4)CC3)c(-c3ccc4c(c3)OCO4)n2)cc1	-1	11	3	36*	1	55*	66*
Cc1cscc1-c1nc(NCC2CC2)nc2ccsc12	1	5	0	37*	·	127*	100*
COc1ccc(NC(=O)NNC(=O)c2ccc3ccccc3c2O)c(OC)c1	-4	4	-1	40*	-8	52*	44*
CCCN1[C@@H]2c3ccc(-c4ccccc4)c(=O)n3C[C@@H]2[C@@H](CO)[C@@H]1C(=O)NCCCN1CCOCC1	·	·	-1	·	·	·	·
C[C@H]1CN([C@@H](C)CO)C(=O)Cc2cc(NC(=O)Nc3ccc(F)cc3)ccc2O[C@@H]1CN(C)C(=O)Nc1ccc(C(F)(F)F)cc1	·	·	1	·	·	·	·
C[C@H]1CN([C@@H](C)CO)C(=O)c2cc(NS(=O)(=O)c3cn(C)cn3)ccc2O[C@H]1CN(C)S(=O)(=O)c1cccs1	·	·	-1	·	·	·	·
COC(=O)C[C@@H]1CC[C@@H]2[C@@H](COc3ccc(NC(=O)c4cc(C)on4)cc3C(=O)N2C)O1	·	·	-2	·	·	·	·
C(=C\c1nc2ccccc2[nH]1)/c1ccccc1	-5	37*	1	32*	-6	+	+
CC(/C=N/NC(=O)c1cc(-c2ccncc2)nc2ccccc12)=C\c1ccco1	-5	18	-1	1	6	·	·
COc1ccc(NC(=O)C2CCN(S(=O)(=O)c3c(C)noc3C)CC2)cc1	-1	-4	2	0	7	·	·
O=C1CC(C(=O)Nc2ccc(O)c(C(=O)O)c2)C(c2ccccc2)O1 (stereo unspecified)	-5	8	-1	59*	2	143*	165*
C[C@H](NC(=O)C[C@H]1C[C@H]2c3cc(NC(=O)CC4CC4)ccc3O[C@H]2[C@@H](CO)O1)c1ccccc1	·	·	4	·	·	·	·
CCOC(=O)c1cc(-c2ccc(OC)cc2)nc2c1c(C)nn2CCC#N	-7	31*	4	31*	-1	76*	60*
O=C(N/N=C/c1ccc(Br)o1)c1cccnc1	0	16	·	1	-10	·	·
CCCNC(=O)Nc1ccc2c(c1)C(=O)N(C)[C@H]1CC[C@H](CC(=O)NCc3ccccc3)O[C@@H]1CO2	·	·	6	·	·	·	·
SMILES	FadD28 binding	GDH-TPI counter-1	Mtb BioA inh	FBA Mtb inh	Rv3671c inh	Mtb FBA confirm	GDH-TPI counter-2	others
O=C(c1cc(-c2ccc(Cl)s2)nc2ccccc12)N1CCCC1	-5	10	0	58*	0	155*	144*
Cc1ccc(S(=O)(=O)c2cc3ccccc3nc2N)cc1	-3	1	-1	36*	-1	+	193*
N#Cc1c(-c2ccccc2)cc(C2CC2)nc1N	-2	15	2	13	7	·	·
CCC(=O)Nc1ccc2c(c1)C(=O)N(C)C[C@H](OC)[C@H](C)CN(CC1CCCCC1)[C@@H](C)CO2	·	·	-1	·	·	·	·
NC(=O)c1nsc(C(=O)N(c2ccccc2F)C(C(=O)NCc2ccc(F)cc2)c2ccc(O)cc2)c1N (stereo unspecified)	-1	2	0	35*	-41	145*	107*
O=S(=O)(NCc1ccccc1)c1ccc(-c2cnc(C3CC3)o2)cc1	1	3	-1	27*	-3	+	158*
CCCCn1c(-c2ccc(F)c(F)c2)nc2cc3[nH]c(=O)c(C(C)C)nc3cc21	-6	17	0	52*	-10	113*	92*
CCNC(=O)C[C@@H]1CC[C@@H]2[C@H](COc3ccc(NC(=O)c4cccs4)cc3C(=O)N2C)O1	·	·	2	·	·	·	·
O=C1CCC(=O)N1c1nc2nc(-c3ccccc3)cc(-c3ccccc3)n2n1	0	23	1	66*	5	89*	62*
COc1ccc2oc(C(=O)OC(C)C(=O)N3C(C)CCCC3C)c(C)c2c1 (stereo unspecified)	-2	18	·	62*	-1	51*	31*
O=C(Cc1ccccc1)Nc1cccc(C(=O)O)c1O	-2	5	·	76*	-10	82*	49*
O=C(NCC1CC1)[C@H]1[C@H](CO)[C@H]2Cn3c(ccc(C4=CCCC4)c3=O)[C@H]2N1Cc1ccccc1F	·	·	0	·	·	·	·
COc1ccc(C(=O)NCC2CCCO2)cc1S(=O)(=O)N1CCCc2ccccc21 (stereo unspecified)	1	1	·	1	4	·	·
Cc1noc(C)c1NC(=O)N(C)C[C@@H]1OCCCC[C@@H](C)Oc2ccc(NS(=O)(=O)c3ccccc3)cc2C(=O)N([C@@H](C)CO)C[C@H]1C	·	·	-2	·	·	·	·
C=CCN1C(=O)NC(=O)/C(=C/c2c(CCN(C)C(=O)c3ccccc3)cc3c(c2OC)OCO3)C1=O	-3	-6	20	-1	-7	·	·
CC(C)/C=N/Nc1nc2c(c(=O)n(C)c(=O)n2C)n1C	-4	9	·	-1	8	·	·
Cc1cccn2c(=O)c3cc(C(=O)NC4CCS(=O)(=O)C4)n(Cc4ccccc4)c3nc12 (stereo unspecified)	-2	22	-1	40*	-12	114*	92*
O=C(NCc1ccccc1)[C@@H]1c2ccccc2C(=O)N(CC23CC4CC(CC(C4)C2)C3)[C@H]1c1ccc(CO)cc1	·	·	0	·	·	·	·
Nc1nc(SCC(=O)Nc2ccc(S(N)(=O)=O)cc2)n[nH]1	-1	7	-3	1	1	·	·
Cc1ccc(OCC(=O)Nc2ccc(O)c(C(=O)O)c2)cc1C	-1	-7	-1	72*	5	+	+
COC(=O)c1cccc(NC(=O)C(C)(C)C)c1	-2	8	-2	36*	-3	+	+

Source: PubChem
